The nature of test [1]: AP1 Signaling Pathway (AID 357).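 Further: ME-180 reporter cells stimulated with EGF at its EC50 level; on the % scale 0 is the no-effect control and ±100 the full control effect.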 Particulars: ME-180 AP-1-bla reporter, EGF-induced, beta-lactamase ratio, 5 h; at 17.2 µM (top of the series) unless noted. In a few lines:
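Beta-lactamase reporter under AP-1 response element, ME-180 background. Stimulus: EC50 EGF. Compound exposure 5 h, 37 °C. Detection: CCF4, 2.5 h RT, 460/530 nm. Values: AC50 from titration.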

Test [2] is described as follows: NFAT Signaling Pathway (AID 444).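 Further: carbachol stimulus at about its EC50 of 1 µM final; on the % scale 0 is the no-effect control and ±100 the full control effect.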 Particulars: Jurkat NFAT-bla M1, carbachol, beta-lactamase ratio, 5 h; at 17.2 µM (top of the series) unless noted. A digest of the protocol: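 Jurkat cells with NFAT-driven β-lactamase reporter and co-expressed M1 receptor, stimulated with carbachol (final 1 uM, ~EC50), compound titration, 5 h at 37 °C. CCF4 loaded 1 h at RT; 460/530 nm ratio gave %activity and AC50.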

Test [3] can be described thus: Stat Signaling Pathway (AID 446).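 Further: ME-180 cervical cancer cells given 40 pM IL-6 alongside compound; SIE-controlled beta-lactamase reporter measured as 460/530 nm FRET emission ratio; on the % scale 0 is the no-effect control and ±100 the full control effect.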 Particulars: ME-180 (cervical carcinoma) SIE beta-lactamase reporter, IL-6 stimulated, 5 h; at 17.2 µM (top of the series) unless noted. In a few lines:
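Emission at 460 and 530 nm (excitation 405 nm) reports SIE-controlled beta-lactamase in ME-180 cells. Cells received compound with 40 pM IL-6 for 5 hrs at 37 C; data scaled between 300 pM IL-6 and 125 nM JAK-inhibitor controls.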

The target of test [4] is Glucocorticoid receptor (Homo sapiens) (UniProt P04150). Nature of the test: GR-GFP Redistribution (AID 450;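 active means compounds whose dose series gives a full or clear partial fitted curve of increased nuclear translocation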; further: potency means the concentration at half of the fitted maximal effect).
Chain of Glucocorticoid receptor (Homo sapiens) (P04150 whole entry, looked up): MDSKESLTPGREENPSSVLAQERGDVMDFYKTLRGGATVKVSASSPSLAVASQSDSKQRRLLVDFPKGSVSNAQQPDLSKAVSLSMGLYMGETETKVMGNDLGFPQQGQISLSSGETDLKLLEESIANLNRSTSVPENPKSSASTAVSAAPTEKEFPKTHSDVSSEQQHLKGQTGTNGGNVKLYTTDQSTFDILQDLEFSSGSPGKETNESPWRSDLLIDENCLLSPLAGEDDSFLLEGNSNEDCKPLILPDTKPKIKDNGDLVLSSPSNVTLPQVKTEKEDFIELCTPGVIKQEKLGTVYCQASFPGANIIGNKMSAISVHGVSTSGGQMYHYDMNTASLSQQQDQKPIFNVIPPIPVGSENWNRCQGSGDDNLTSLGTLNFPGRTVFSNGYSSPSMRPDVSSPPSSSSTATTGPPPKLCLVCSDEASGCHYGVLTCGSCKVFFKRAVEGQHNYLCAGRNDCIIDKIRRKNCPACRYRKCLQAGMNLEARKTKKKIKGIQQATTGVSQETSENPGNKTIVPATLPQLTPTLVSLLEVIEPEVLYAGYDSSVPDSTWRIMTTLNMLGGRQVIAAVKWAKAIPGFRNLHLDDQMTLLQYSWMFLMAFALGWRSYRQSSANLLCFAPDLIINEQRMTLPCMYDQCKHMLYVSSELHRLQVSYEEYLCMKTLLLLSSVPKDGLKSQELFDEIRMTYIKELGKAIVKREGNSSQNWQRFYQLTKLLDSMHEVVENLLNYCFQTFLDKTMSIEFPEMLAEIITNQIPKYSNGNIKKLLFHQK

Data on 25 molecules can be found in PubChem BioAssay (NCATS).

Each structure is given as a SMILES string. Unmarked numbers belong to inactive results. Results filed as inconclusive are left out. Activity calls are given as the source filed them. Unless noted, the call rests on the fitted dose curve; in most records, active means well fitted curve in either direction with a large enough effect (not every such curve was filed as active); inconclusive means small, poorly fitted or top-dose-only effect, or another doubt; inactive means flat fitted curve, though single readings scatter.

For `COc1ccc(OC)c(C2=Nn3c(nnc3-c3ccco3)SC2)c1`, the values for the activity change, negative = inhibition in test [1] and in test [2] were -13.7% and 24.6%, respectively. The activity, negative = inhibition in test [3] was -6.07%. Moreover, the Potency in test [4] was more than 20.6 µM.

For `Cc1ccc(NC(=O)c2cc(N3CCOCC3)nc3ccccc23)cc1`, the activity change, negative = inhibition was -15.5% in test [1] and 19.3% in test [2]. In test [3], the activity, negative = inhibition is -12.2%. The Potency in test [4] is more than 20.6 µM.

In the case of `CCCCN(C(=O)CCC(=O)O)C1CC(=O)N(c2ccc(OCCC)cc2)C1=O` (stereo not given), the activity change, negative = inhibition in test [1] is 0.952%; in test [2] it was -3.79%. Further, the activity, negative = inhibition in test [3] was 5.12%. The Potency in test [4] is more than 20.6 µM.

`CCOC(=O)Cn1nc(C)c2ccccc2c1=O`: the activity change, negative = inhibition was 5.31% in test [1] and 3.38% in test [2]. In addition, in test [3], the activity, negative = inhibition was -2.19%. Further, the Potency in test [4] was more than 20.6 µM.

Take `CCCCc1[nH]c(=O)c(C#N)c2c1CSC(C)(C)C2`: the activity change, negative = inhibition in test [1] was 15.5%; in test [2] it was -2.98%. Besides, the activity, negative = inhibition in test [3] was 3.1%. For the same molecule, the Potency in test [4] is more than 20.6 µM.

As for `CCOC(=O)COc1nc(N(C)C)nc(N(C)C)n1`, the activity change, negative = inhibition in test [1] is 5.84%; in test [2] it was -1.43%. Further, in test [3], the activity, negative = inhibition was 8.42%. Also, in test [4], the Potency is more than 20.6 µM.

With `CCCCCC1CC(CC#CCN2CCOCC2)C(=O)O1` (stereo not given), the activity change, negative = inhibition in test [1] is 9.22%; in test [2] it was -1.87%. Also, the activity, negative = inhibition in test [3] was -2.28%. Besides, the Potency in test [4] was more than 20.6 µM.

With `C[n+]1cccc(CNC(=O)/C=N/O)c1`, the activity change, negative = inhibition in test [1] is -0.78%; in test [2] it was 2.4%. Also, the activity, negative = inhibition in test [3] was 7.83%. Also, the Potency in test [4] was more than 20.6 µM.

As for `CC(C)(C)NCc1cc2ccccc2[nH]c1=O`, the activity change, negative = inhibition in test [1] is -4.82%; in test [2] it was -24.2%. In addition, the activity, negative = inhibition in test [3] was 3.71%. Besides, in test [4], the Potency is more than 20.6 µM.

Consider `COC(=O)c1[nH]c(C)c(/C(O)=C2\C(=O)C(=O)N(CCN3CCOCC3)C2c2cccnc2)c1C` (stereo not given), for which the activity change, negative = inhibition in test [1] is 0.561%; in test [2] it was -7.81%. Also, in test [3], the activity, negative = inhibition is 2.79%. Moreover, the Potency in test [4] was more than 20.6 µM.

As for `CCC(NC(=O)Nc1nnc(C(F)(F)F)s1)(C(F)(F)F)C(F)(F)F`, the activity change, negative = inhibition was 18.4% in test [1] and -115% (active) in test [2]. In addition, in test [3], the activity, negative = inhibition is -38.4%. For the same molecule, the Potency in test [4] was more than 20.6 µM.

`COCCNc1oc(-c2ccc(Cl)cc2)nc1C#N`: the activity change, negative = inhibition was -8.7% in test [1] and -6.46% in test [2]. The activity, negative = inhibition in test [3] was -5.03%. In test [4], the Potency was more than 20.6 µM.

`O=c1c2c3c(sc2nc2n1CCCS2)CCCC3`: the activity change, negative = inhibition is -22.8% in test [1] and -17.4% in test [2]. The activity, negative = inhibition in test [3] was 1.96%. In test [4], the Potency is more than 20.6 µM.

Turning to `COc1ccc(OCC(=O)N2CCN(C(=O)c3cccc4ccccc34)CC2)cc1`, the figures for the activity change, negative = inhibition in test [1] and in test [2] were -4.98% and 5.36%, respectively. For the same molecule, the activity, negative = inhibition in test [3] was -1.16%. Further, the Potency in test [4] was more than 20.6 µM.

On to `CS(=O)(=O)CCC(C(=O)n1nnc2ccccc21)N1C(=O)c2ccccc2C1=O` (stereo not given), for which the values for the activity change, negative = inhibition in test [1] and in test [2] were -2.33% and -13.1%, respectively. Moreover, the activity, negative = inhibition in test [3] is -20.7%. In addition, the Potency in test [4] was more than 20.6 µM.

As to `COc1ccc(/C(O)=C2/C(=O)C(=O)N(CCCN(C)C)C2c2cccc(Cl)c2)cc1OC` (stereo not given), the values for the activity change, negative = inhibition in test [1] and in test [2] were -5.39% and 6.97%, respectively. The activity, negative = inhibition in test [3] was 3.83%. The Potency in test [4] is more than 20.6 µM.

In the case of `Cc1cc(N2CCN(C3CCCC3)CC2)n2c(nc3ccccc32)c1C#N`, the activity change, negative = inhibition is 17.3% in test [1] and 19.5% in test [2]. Further, the activity, negative = inhibition in test [3] was 28.2%. The Potency in test [4] was more than 20.6 µM.

Turning to `CCCc1cc(=O)oc2c(CN3CCCC3)c(O)ccc12`, the activity change, negative = inhibition in test [1] is -13.6%; in test [2], 8.87%. In addition, the activity, negative = inhibition in test [3] was 2.68%. Further, the Potency in test [4] is more than 20.6 µM.

Turning to `CCCCCCn1c(C(C)O)nc2ccccc21` (stereo not given), the results for the activity change, negative = inhibition in test [1] and in test [2] were 0.304% and 5.62%, respectively. Moreover, the activity, negative = inhibition in test [3] is -3.73%. In addition, the Potency in test [4] was more than 20.6 µM.

For the molecule `O=c1[nH]c2cnccc2n1-c1ccccc1`, the activity change, negative = inhibition was -12.9% in test [1] and -4.82% in test [2]. The activity, negative = inhibition in test [3] is 1.57%. Besides, the Potency in test [4] is more than 20.6 µM.

Turning to `COn1c(SC2CCCCC2)nc2ccccc2c1=O`, the activity change, negative = inhibition in test [1] is -10.8%; in test [2], 7.75%. Moreover, the activity, negative = inhibition in test [3] was -9.6%. Further, in test [4], the Potency is more than 20.6 µM.

Regarding `CCCc1[nH]n(-c2nc3ccccc3s2)c(=O)c1C=NCCN1CCOCC1`, the results for the activity change, negative = inhibition in test [1] and in test [2] were -6.38% and -13.8%, respectively. Moreover, the activity, negative = inhibition in test [3] was -4.13%. The Potency in test [4] is more than 20.6 µM.

As to `CC(=O)c1cc2c(=O)c3ccccc3oc2nc1C`, the activity change, negative = inhibition was -1.73% in test [1] and -16.9% in test [2]. The activity, negative = inhibition in test [3] was 7.33%. The Potency in test [4] is more than 20.6 µM.

On to `O=C(OCCCN1CCCC1)C1(c2ccccc2)CCCC1`, for which the activity change, negative = inhibition was 14.4% in test [1] and -82.8% (active) in test [2]. The activity, negative = inhibition in test [3] was 13.7%. Besides, the Potency in test [4] was more than 20.6 µM.

With `Cc1nn(CC(N)=O)c(=O)c2ccccc12`, the activity change, negative = inhibition in test [1] is 11.8%; in test [2] it was 0.254%. Moreover, the activity, negative = inhibition in test [3] was 9.04%. Moreover, the Potency in test [4] was more than 20.6 µM.
